# ClpP mod: qHTS Assay for Activators of ClpP; ATP-dependent Clp protease proteolytic subunit (Bacillus subtilis (strain 168)), P80244; purified B. subtilis ClpP, FRET peptide cleavage, 20 min; Potency, µM (series often up to 57.5 µM), inactives show top-dose activity change, negative = active; hit rate 1.9% among 340,000; AID 651965, 2013; active = well fitted falling curve with a large enough effect; inconclusive = small, poorly fitted or top-dose-only effect; inactive = no such curve, though single readings can be large or run the other way; note: potency is the fitted concentration of half-maximal effect; the source files actives as falling curves though it sought activators and does not explain the sign; nearly all actives have a fitted effect of over 65% in size
# Target sequence (P80244 whole entry, looked up): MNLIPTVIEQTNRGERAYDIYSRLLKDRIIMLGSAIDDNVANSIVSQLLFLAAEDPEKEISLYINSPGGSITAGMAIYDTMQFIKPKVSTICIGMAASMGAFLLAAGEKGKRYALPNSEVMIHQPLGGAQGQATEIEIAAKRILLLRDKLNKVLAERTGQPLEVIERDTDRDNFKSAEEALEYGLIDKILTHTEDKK
#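 ClpP 10 microg/mL final, pH 8 Tris/KCl buffer with BSA, glycerol, Tween-20; compound pinned in; FRET-FV substrate; RT 20 min; Ex320/Em430; ΔFRET vs ADEP 5.8 microM, DMSO, no enzyme.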
# Integrin act MD: activates integrin-mediated alleviation for muscular dystrophy | hit rate 0.064% among 350,000 | AID 624291 | Potency, µM (titrated, usually from 38.3 µM), inactives show at the highest dose activation, usual class: activators | alpha7betagal myoblasts, beta-gal FDG fluorescence, 48 h;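 note: potency is the fitted concentration of half-maximal effect; 100% = response of the positive control SU9516; nearly all actives have a fitted effect of over 60% in size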
#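 Alpha7betagal+/- myoblasts (passage 13) were plated 16-24 hr, then exposed to compounds (1:260 dilution of DMSO stock) for 48 hours at 37C. After MPER lysis, β-galactosidase reporter activity was read as FDG fluorescence (ex 480/em 540) after 30 minutes.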
# GRP78 ERSR act: inducers of ER stress response in human glioma cells. U87-MG GRP78 promoter luciferase reporter, 16 h. Potency, µM, for the others: top-dose activation, actives largely listed as activators. hit rate 0.02% among 420,000. AID 602332; note: potency is the fitted concentration of half-maximal effect; series mostly up to about 76 µM; % of control where 0% means no effect; nearly all actives have a fitted effect of over 35% in size
#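 ERSR induction read as luciferase luminescence (Bright-Glo, 10 min at room temperature) in stably transfected human U87-MG glioma cells exposed to compounds for 16 h, using GRP78 as sensor.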
# CBFb RUNX1 block: CBF-beta/RUNX1 interaction disruption; Q01196+Q13951; AlphaScreen CBFb-His/RUNX1-biotin binding, biochemical; Potency, µM (highest dose often 59.8 µM), inactives show at the top dose activity, negative = inhibition, actives largely listed as inhibitors; 230,000 tested, under 10 active; note: % of control where 0% means no effect
#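 Bead-based AlphaScreen assay; binding partners His-tagged CBF-beta and biotinylated RUNX1 at 30 nM each. Compound exposure 15 min after a 20-min protein preincubation; bead step 90 min; all steps at room temperature.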
# Apoferritin bind: candidate novel general anesthetic via apoferritin binding; apoferritin/1-aminoanthracene competitive binding, fluorescence; Potency, µM (doses to about 77.5 µM), inactives show at the highest dose activity change, negative = displacement, usual class: inhibitors; hit rate 0.074% among 350,000; AID 485281; note: potency is the fitted concentration of half-maximal effect; % is set by controls: 0 for no effect and ±100 for the full control effect; nearly all actives have a fitted effect of over 20% in size
# Target sequence (P02791 2-175 limits assumed): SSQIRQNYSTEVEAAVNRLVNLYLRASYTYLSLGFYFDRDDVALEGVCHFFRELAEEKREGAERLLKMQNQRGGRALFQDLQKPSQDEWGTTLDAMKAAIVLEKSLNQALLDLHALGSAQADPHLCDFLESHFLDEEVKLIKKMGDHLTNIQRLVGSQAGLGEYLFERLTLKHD
#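 Steps: apoferritin (10 uM) was premixed with half-saturated 1-AMA in PBS, compounds were pin-transferred, plates stood 10 min at room temperature, fluorescence was read at 380/535 nm, and curves were fitted with a Hill equation.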
# N370S GC: inhibits or activates N370S mutant glucocerebrosidase. Potency, µM (doses to about 59.4 µM), for the others: at the top dose activity change, negative = inhibition, hits mostly inhibitors. N370S GC spleen homogenate, 4MU-glucoside fluorescence. P04062. hit rate 0.092% among 330,000;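 note: potency is the fitted concentration of half-maximal effect; 0% = full enzyme activity and -100% = no enzyme basal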
# Numbers without * were called inactive; ? = inconclusive; . = no result given; ! = not active in a repeat; [ ] = remark or other dose. The entries come from a sample that favours hits as a whole. Unless noted, calls come from the whole dose curve; as a rule, active = well fitted curve in the direction sought with a large enough effect; inconclusive = small, poorly fitted or top-dose-only effect, or another doubt; inactive = no such curve, though single readings can be large; an effect the other way counts as inactive or inconclusive.
SMILES,ClpP mod,Integrin act MD,GRP78 ERSR act,CBFb RUNX1 block,Apoferritin bind,N370S GC
Cc1cc(C(=O)CN2CCC(C)CC2)c(C)n1-c1ccc(F)cc1,0.5%,-1.8%,-1.7%,4.3%,-22.6%,-2.3%
Cc1c(C(=O)NCc2ccccc2)oc2c1-c1[nH]ncc1CC2,25.1µM*,.,-1.4%,.,?,.
COc1ccc(Cc2nc3c4c(ncn3n2)Oc2c(ccc3ccccc23)C4c2ccc(OC)c(OC)c2)cc1 (stereo not drawn),?,-14.8%,-2.4%,4.6%,-0.6%,6.4%
Cc1ccc(S(=O)(=O)N2CCN(c3ccc(C(=O)N4CCOCC4)cc3[N+](=O)[O-])CC2)cc1,28.2µM*,4.7%,0.4%,-12.4%,-9.6%,3.4%
Cc1ccc(CCNS(=O)(=O)c2c(C)nc3sc(C)c(C)n3c2=O)cc1,6.31µM*,.,-2.9%,.,-7.5%,.
Cc1cnc(C)c(-c2cccc3c2OC(CNC(=O)C[C@@H]2C[C@@H](C)NC(=S)N2)C3)n1 (stereo partly drawn),.,.,-3.7%,.,.,.
CC(=O)Nc1ccc(SC[C@H](Cc2ccccc2)N2CC[C@@H](N)CCC2=O)cc1,-1.7%,.,-1.4%,.,.,.
COc1ccc(CN2CCCC(n3cc(C(=O)N4CCCCC4)nn3)C2)c(OC)c1 (stereo not drawn),.,.,-5.0%,.,.,.
CC1(C)Cc2c(C#N)c(N3CCCC3)nc(-c3ccco3)c2CO1,.,.,.,11.8%,2.7%,0.4%
O=C1NC(=O)c2c(NC(=O)C3CCCO3)cccc21 (stereo not drawn),15.8µM*,18.1%,-4.8%,1.4%,-2.5%,6.6%
O=S(=O)(c1ccccc1)c1nc(-c2cccs2)oc1NCC1CCCO1 (stereo not drawn),25.1µM*,30.9%,-4.0%,16.7%,-14.0%,0.8%
Cc1noc(C)c1C(=O)NCc1ccccc1,31.6µM*,-1.4%,-3.5%,2.0%,-13.5%,5.0%
Cc1cnc2ccccc2c1/C=C/c1ccc(N)cc1,1.1%,.,-2.0%,.,.,.
COc1cc(Cl)ccc1NC(=S)N(CCCN1CCOCC1)Cc1cn(C)c2ccccc12,-0.3%,2.6%,-2.7%,-15.4%,-6.0%,7.08µM*
CCOC(=O)c1ccc(-c2cccc(-c3cc(=O)oc4cc(OC)cc(OC)c34)c2)cc1,20µM*,-7.4%,2.2%,20.6%,-5.1%,23.3%
Cc1ccc(C)c(S(=O)(=O)NC(C)C(=O)Nc2ccc(-c3nc4ccccc4s3)cc2)c1 (stereo not drawn),31.6µM*,2.9%,2.8%,-0.2%,-8.9%,-1.3%
COc1ccc(OC)c(C(c2nnnn2C2CCCC2)N2CCN(c3ccccc3F)CC2)c1 (stereo not drawn),25.1µM*,-2.7%,-4.8%,-5.2%,62.5%,21.5%
CCOc1nc(N=C(N)N)nc2c(C)cccc12,15.8µM*,9.1%,-7.8%,-4.7%,-3.2%,-11.4%
CC(C)CN1CC(C)C(=O)NC1=S (stereo not drawn),28.2µM*,-8.0%,-1.7%,.,.,.
CCOC(=O)C(CS)NCCN[C@@H](CS)C(=O)OCC (stereo partly drawn),.,.,-0.1%,.,.,.
Cc1ccc(C)c(Oc2cc(NC(=O)CCCn3nc(C)c([N+](=O)[O-])c3C)cc([N+](=O)[O-])c2)c1,-0.7%,-51.2%,-6.0%,-3.5%,?,18.7%
Cc1ccc2c(c1)CC1(CN2C)C(=O)OC2(CCCCC2)OC1=O,-2.8%,-5.6%,-5.8%,-10.2%,-2.2%,1.5%
CC(C)=CCC/C(C)=C\CC/C(C)=C\CC/C=C(\C)CC/C=C(\C)CCC=C(C)C,.,.,-2.6%,.,.,.
CCN1CCC(N[C@H]2C[C@@H](C(=O)NC)N(Cc3cccc4ccccc34)C2)CC1,.,.,-3.7%,.,.,.
COc1ccc(NC(=S)NNc2ccc([N+](=O)[O-])cc2S(=O)(=O)Nc2ccc(C)cc2C)cc1,0.1%,?,-4.6%,?,-16.0%,22.4µM*
COc1cc(/C=C/C(=O)c2ccc3c(c2)OCO3)cc(OC)c1OC,2.0%,-73.4%,28.2µM*,.,.,.
CCCCCCCCOc1ccc(C2OC34CCCCC3C(C#N)(C#N)C2(C#N)C(=N)O4)cc1 (stereo not drawn),20µM*,-6.2%,-4.3%,8.8%,196.0%,?
